Measurements published in the OligoGym collection.

Biological target: SHOC2
Assay: pooled miR-30 sensor sort-seq; sequence = guide strand
Settings: shRNA
Also: reference of the scale not given here.

Sequence	sensor-assay potency score (higher = more potent)
TATCTAACTATACTACCTCTGT	-0.264
TTACTTAATACTTTTGCTCTGG	0.139
TTCTCTTCTAGATCCAACTCTC	-0.213
TTGATTGTGAGCTACATCCAGC	-0.412
TTTGTTCTCTTCTAGATCCAAC	-0.823
TTTGATCGTATTGTCAACTGAA	0.487
TTGTGAGCTACATCCAGCGTAA	0.0478
TATGTGTATAGATCTCTTGGAT	-0.313
TGAATTTTCACTTAGAGCCAGT	-0.612
TTGATCGTATTGTCAACTGAAA	-1.19
TATATCTAACTATACTACCTCT	-0.42
TCCAACTCTCTTAACTTCCTAA	-0.798

Biological target: SHOX2
Assay: as above
Settings: shRNA

Sequence	sensor-assay potency score (higher = more potent)
TACATTTAGCTCTTCGATTTTG	-1.22
TTCTTGCTGGTGGTCTTGGCGG	-1.37
TTCTATGCAAGAGTCCATCGTT	0.114
TTCTACATTTAGCTCTTCGATT	-0.898
TTTCTACATTTAGCTCTTCGAT	-1.28
TTTGAAACCAAACCTGCACTCG	-0.285
TCCAGGGTGAAATTGGTCCGAC	-1.19
TATGAGAACACCTTTATGGAGT	-0.114
TTTATGGAGTTGATTTTCTTGT	-0.402
TTTGCGATCTTTCAGCTCCGGG	-1.2
TTGCGATCTTTCAGCTCCGGGG	-1.14
TTTTCTTGTTTTCTACATTTAG	-1.51

Biological target: SHROOM4
Assay: as above
Settings: shRNA

Sequence	sensor-assay potency score (higher = more potent)
TTATTCGTCCCTCTAAGCCTGT	-0.267
TTGAAGAACAGTCCGTGGCTTG	-0.301
TTGCTTGCAAAACATTCTGAGT	-1.21
TTCATCTTGACAAAGTGCTGGT	0.618
TATCAGTACCAACTTCTCCTGG	-0.376
TAGTGGTTGAAGAACAGTCCGT	-0.287
TTTGCTTGCAAAACATTCTGAG	0.464
TTTCATCTTGACAAAGTGCTGG	0.237
TTGAAGAGCTTGTCTCTGGGGC	0.543
TAGCTTGACAAGTCCAGTGCTG	-0.0975
TAGAGCTCCTTGAACACTGCAG	0.417
TTTCTGAACTGAAATACTGGGG	-0.0667

Biological target: SIAE
Assay: as above
Settings: shRNA

Sequence	sensor-assay potency score (higher = more potent)
TATCTGTAACACAGTCATCTGC	-0.344
TAATCCATCAGTAAACTGCATT	-1.07
TTGATGTATGAAGCAAAGCGAA	-1.38
